From publication PMC7862700, “An all-to-all approach to the identification of sequence-specific readers for epigenetic DNA modifications on cytosine”

How the values were obtained:
Assay in all cases: DAPPL (digital affinity profiling via proximity ligation, sequencing); 10 mM Tris-HCl pH 7.5, 50 mM NaCl, 1 mM DTT, 4% glycerol, room temperature, 30 min; GST-TFs on glutathione beads, 16-mer random dsDNA library, 0.1% formaldehyde crosslink after washing; high values mean tight binding
Details in all cases: protein: recombinant; tags: N-terminal GST; dsDNA, one strand shown
ERF = molecular target: T1, ERF (Homo sapiens, UniProt P50548 1-548)
T1 sequence: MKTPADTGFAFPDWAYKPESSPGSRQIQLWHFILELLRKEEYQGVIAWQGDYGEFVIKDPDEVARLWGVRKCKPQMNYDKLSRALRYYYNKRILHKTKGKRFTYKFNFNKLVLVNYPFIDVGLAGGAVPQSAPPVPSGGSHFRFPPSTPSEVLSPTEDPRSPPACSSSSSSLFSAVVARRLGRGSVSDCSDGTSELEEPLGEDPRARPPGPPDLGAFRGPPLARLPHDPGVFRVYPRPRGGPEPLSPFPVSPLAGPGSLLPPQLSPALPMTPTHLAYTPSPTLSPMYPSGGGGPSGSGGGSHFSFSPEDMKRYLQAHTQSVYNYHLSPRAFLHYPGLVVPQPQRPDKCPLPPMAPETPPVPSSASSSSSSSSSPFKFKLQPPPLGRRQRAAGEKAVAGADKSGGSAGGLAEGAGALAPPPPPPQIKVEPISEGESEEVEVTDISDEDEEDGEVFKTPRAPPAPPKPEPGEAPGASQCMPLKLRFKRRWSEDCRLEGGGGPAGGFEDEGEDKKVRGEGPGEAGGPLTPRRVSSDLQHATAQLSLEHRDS
How it was run: (§1)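 A tag-only sample was pooled with DNA-barcoded human transcription factors that had been expressed in yeast as GST fusions and captured on glutathione beads. The pools were incubated for 30 min at room temperature with 200 nmole of a random double-stranded 16-mer DNA library in Tris/NaCl/DTT/glycerol buffer, then washed, crosslinked with 0.1% formaldehyde, proximity-ligated (BsaI/T4 ligase, 1 h, 37 °C), PCR-amplified and sequenced on an Illumina NextSeq500. Binding signal is each hexamer's read frequency for a factor divided by its frequency for the tag-only sample.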

ETV3L = molecular target: T2, ETV3L (Homo sapiens, UniProt Q6ZN32 1-361)
T2 sequence: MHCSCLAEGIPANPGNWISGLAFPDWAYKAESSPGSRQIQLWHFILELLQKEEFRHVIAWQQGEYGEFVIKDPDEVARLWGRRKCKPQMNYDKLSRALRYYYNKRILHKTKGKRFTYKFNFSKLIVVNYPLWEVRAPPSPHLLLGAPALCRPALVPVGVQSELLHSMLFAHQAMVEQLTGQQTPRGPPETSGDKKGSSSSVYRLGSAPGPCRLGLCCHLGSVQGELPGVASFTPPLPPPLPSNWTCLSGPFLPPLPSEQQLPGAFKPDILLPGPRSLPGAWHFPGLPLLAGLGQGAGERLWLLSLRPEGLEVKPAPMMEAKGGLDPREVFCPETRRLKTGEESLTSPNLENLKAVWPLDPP
How it was run: as §1

ETS2 = molecular target: T3, ETS2 (Homo sapiens, UniProt P15036 1-469)
T3 sequence: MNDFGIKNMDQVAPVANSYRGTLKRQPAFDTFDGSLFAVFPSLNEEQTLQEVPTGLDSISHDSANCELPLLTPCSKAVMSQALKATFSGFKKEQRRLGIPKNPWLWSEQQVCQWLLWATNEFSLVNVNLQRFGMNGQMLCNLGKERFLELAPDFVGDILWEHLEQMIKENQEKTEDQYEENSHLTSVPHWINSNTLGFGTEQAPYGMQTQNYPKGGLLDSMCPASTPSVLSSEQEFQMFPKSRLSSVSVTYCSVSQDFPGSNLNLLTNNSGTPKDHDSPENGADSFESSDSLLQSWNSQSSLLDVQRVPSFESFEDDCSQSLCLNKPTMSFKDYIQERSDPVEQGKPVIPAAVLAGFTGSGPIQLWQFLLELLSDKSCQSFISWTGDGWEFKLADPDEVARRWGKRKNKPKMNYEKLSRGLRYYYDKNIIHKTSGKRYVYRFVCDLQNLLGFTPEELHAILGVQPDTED
How it was run: as §1

SPDEF = molecular target: T4, SPDEF (Homo sapiens, UniProt O95238 1-335)
T4 sequence: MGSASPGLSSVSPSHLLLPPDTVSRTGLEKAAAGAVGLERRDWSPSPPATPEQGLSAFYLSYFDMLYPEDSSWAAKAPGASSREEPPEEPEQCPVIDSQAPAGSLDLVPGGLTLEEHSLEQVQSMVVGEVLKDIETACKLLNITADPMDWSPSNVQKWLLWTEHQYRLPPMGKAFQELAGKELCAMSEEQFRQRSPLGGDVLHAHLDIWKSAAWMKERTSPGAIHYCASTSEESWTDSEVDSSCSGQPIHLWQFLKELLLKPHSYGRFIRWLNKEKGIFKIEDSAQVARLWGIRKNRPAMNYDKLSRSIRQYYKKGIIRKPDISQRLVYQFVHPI
How it was run: as §1

ETV7 = molecular target: T5, ETV7 (Homo sapiens, UniProt Q9Y603 1-341)
T5 sequence: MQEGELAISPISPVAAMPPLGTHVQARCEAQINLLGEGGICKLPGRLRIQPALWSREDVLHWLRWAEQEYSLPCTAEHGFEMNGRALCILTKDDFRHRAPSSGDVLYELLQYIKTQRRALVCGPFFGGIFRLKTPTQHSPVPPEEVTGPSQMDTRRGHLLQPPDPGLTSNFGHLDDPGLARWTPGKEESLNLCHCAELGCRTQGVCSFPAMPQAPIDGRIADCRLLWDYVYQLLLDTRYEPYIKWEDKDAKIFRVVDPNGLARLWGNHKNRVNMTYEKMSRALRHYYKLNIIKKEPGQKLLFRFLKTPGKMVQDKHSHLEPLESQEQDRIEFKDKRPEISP
How it was run: as §1

ELF5 = molecular target: T6, ELF5 (Homo sapiens, UniProt Q9UKW6-2 1-255)
T6 sequence: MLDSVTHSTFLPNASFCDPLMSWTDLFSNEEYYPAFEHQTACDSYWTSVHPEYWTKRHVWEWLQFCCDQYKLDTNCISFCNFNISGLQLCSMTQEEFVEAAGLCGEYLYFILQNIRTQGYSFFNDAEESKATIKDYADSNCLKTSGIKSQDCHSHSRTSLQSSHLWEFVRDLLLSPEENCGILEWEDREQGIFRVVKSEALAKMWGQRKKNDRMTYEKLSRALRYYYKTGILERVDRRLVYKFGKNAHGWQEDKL
How it was run: as §1

ETV3 = molecular target: T7, ETV3 (Homo sapiens, UniProt P41162-2 1-143)
T7 sequence: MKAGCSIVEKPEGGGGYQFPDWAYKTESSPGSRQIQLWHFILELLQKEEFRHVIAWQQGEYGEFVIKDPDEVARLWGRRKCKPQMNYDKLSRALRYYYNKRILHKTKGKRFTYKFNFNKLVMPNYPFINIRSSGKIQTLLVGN
How it was run: as §1

ETV6 = ETV6 (Homo sapiens, UniProt P41212 1-452)
How it was run: as §1

Chain of ETV6 (P41212 whole entry): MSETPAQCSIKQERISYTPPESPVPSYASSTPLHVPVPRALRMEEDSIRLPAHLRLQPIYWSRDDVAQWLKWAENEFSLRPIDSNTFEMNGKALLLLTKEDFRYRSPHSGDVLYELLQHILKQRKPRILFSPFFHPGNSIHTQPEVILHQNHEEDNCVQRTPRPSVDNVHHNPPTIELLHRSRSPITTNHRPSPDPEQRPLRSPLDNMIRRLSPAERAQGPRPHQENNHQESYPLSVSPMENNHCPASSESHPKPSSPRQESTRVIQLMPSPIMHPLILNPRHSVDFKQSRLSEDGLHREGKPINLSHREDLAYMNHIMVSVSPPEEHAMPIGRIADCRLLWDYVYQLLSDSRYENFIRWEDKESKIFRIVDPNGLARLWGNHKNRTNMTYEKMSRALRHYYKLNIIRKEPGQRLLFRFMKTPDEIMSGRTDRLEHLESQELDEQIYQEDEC

Sequence: ATTTAT
- binding signal (ERF): 1.51 fold enrichment (6-mer frequency, TF over GST control)
- binding signal (ETV3L): 1.54 fold enrichment (6-mer frequency, TF over GST control)
- binding signal (ETS2): 1.47 fold enrichment (6-mer frequency, TF over GST control)
- binding signal (SPDEF): 1.4 fold enrichment (6-mer frequency, TF over GST control)
- binding signal (ETV7): 1.48 fold enrichment (6-mer frequency, TF over GST control)
- binding signal (ELF5): 1.39 fold enrichment (6-mer frequency, TF over GST control)
- binding signal (ETV3): 1.41 fold enrichment (6-mer frequency, TF over GST control)
- binding signal (ETV6): 1.4 fold enrichment (6-mer frequency, TF over GST control)

Sequence: ATGCTA
- binding signal (ERF): 1.26 fold enrichment (6-mer frequency, TF over GST control)
- binding signal (ETV3L): 1.37 fold enrichment (6-mer frequency, TF over GST control)
- binding signal (ETS2): 1.25 fold enrichment (6-mer frequency, TF over GST control)
- binding signal (SPDEF): 1.23 fold enrichment (6-mer frequency, TF over GST control)
- binding signal (ETV7): 1.3 fold enrichment (6-mer frequency, TF over GST control)
- binding signal (ELF5): 1.28 fold enrichment (6-mer frequency, TF over GST control)
- binding signal (ETV3): 1.28 fold enrichment (6-mer frequency, TF over GST control)
- binding signal (ETV6): 1.27 fold enrichment (6-mer frequency, TF over GST control)

Sequence: TCTTAT
- binding signal (ERF): 1.24 fold enrichment (6-mer frequency, TF over GST control)
- binding signal (ETV3L): 1.29 fold enrichment (6-mer frequency, TF over GST control)
- binding signal (ETS2): 1.31 fold enrichment (6-mer frequency, TF over GST control)
- binding signal (SPDEF): 1.24 fold enrichment (6-mer frequency, TF over GST control)
- binding signal (ETV7): 1.25 fold enrichment (6-mer frequency, TF over GST control)
- binding signal (ELF5): 1.29 fold enrichment (6-mer frequency, TF over GST control)
- binding signal (ETV3): 1.23 fold enrichment (6-mer frequency, TF over GST control)
- binding signal (ETV6): 1.3 fold enrichment (6-mer frequency, TF over GST control)

Sequence: TTTTGT
- binding signal (ERF): 1.33 fold enrichment (6-mer frequency, TF over GST control)
- binding signal (ETV3L): 1.34 fold enrichment (6-mer frequency, TF over GST control)
- binding signal (ETS2): 1.29 fold enrichment (6-mer frequency, TF over GST control)
- binding signal (SPDEF): 1.35 fold enrichment (6-mer frequency, TF over GST control)
- binding signal (ETV7): 1.22 fold enrichment (6-mer frequency, TF over GST control)
- binding signal (ELF5): 1.33 fold enrichment (6-mer frequency, TF over GST control)
- binding signal (ETV3): 1.34 fold enrichment (6-mer frequency, TF over GST control)
- binding signal (ETV6): 1.24 fold enrichment (6-mer frequency, TF over GST control)

Sequence: AACTAG
- binding signal (ERF): 1.16 fold enrichment (6-mer frequency, TF over GST control)
- binding signal (ETV3L): 1.09 fold enrichment (6-mer frequency, TF over GST control)
- binding signal (ETS2): 1.11 fold enrichment (6-mer frequency, TF over GST control)
- binding signal (SPDEF): 1.08 fold enrichment (6-mer frequency, TF over GST control)
- binding signal (ETV7): 1.1 fold enrichment (6-mer frequency, TF over GST control)
- binding signal (ELF5): 1.13 fold enrichment (6-mer frequency, TF over GST control)
- binding signal (ETV3): 1.14 fold enrichment (6-mer frequency, TF over GST control)
- binding signal (ETV6): 1.15 fold enrichment (6-mer frequency, TF over GST control)

Sequence: ATCTGG
- binding signal (ERF): 1.25 fold enrichment (6-mer frequency, TF over GST control)
- binding signal (ETV3L): 1.2 fold enrichment (6-mer frequency, TF over GST control)
- binding signal (ETS2): 1.11 fold enrichment (6-mer frequency, TF over GST control)
- binding signal (SPDEF): 1.06 fold enrichment (6-mer frequency, TF over GST control)
- binding signal (ETV7): 1.14 fold enrichment (6-mer frequency, TF over GST control)
- binding signal (ELF5): 1.11 fold enrichment (6-mer frequency, TF over GST control)
- binding signal (ETV3): 1.16 fold enrichment (6-mer frequency, TF over GST control)
- binding signal (ETV6): 1.1 fold enrichment (6-mer frequency, TF over GST control)

Sequence: GCTAAT
- binding signal (ERF): 1.23 fold enrichment (6-mer frequency, TF over GST control)
- binding signal (ETV3L): 1.13 fold enrichment (6-mer frequency, TF over GST control)
- binding signal (ETS2): 1.24 fold enrichment (6-mer frequency, TF over GST control)
- binding signal (SPDEF): 1.03 fold enrichment (6-mer frequency, TF over GST control)
- binding signal (ETV7): 1.23 fold enrichment (6-mer frequency, TF over GST control)
- binding signal (ELF5): 1.07 fold enrichment (6-mer frequency, TF over GST control)
- binding signal (ETV3): 1.2 fold enrichment (6-mer frequency, TF over GST control)
- binding signal (ETV6): 1.17 fold enrichment (6-mer frequency, TF over GST control)

Sequence: AGTGCT
- binding signal (ERF): 1.41 fold enrichment (6-mer frequency, TF over GST control)
- binding signal (ETV3L): 1.32 fold enrichment (6-mer frequency, TF over GST control)
- binding signal (ETS2): 1.46 fold enrichment (6-mer frequency, TF over GST control)
- binding signal (SPDEF): 1.33 fold enrichment (6-mer frequency, TF over GST control)
- binding signal (ETV7): 1.37 fold enrichment (6-mer frequency, TF over GST control)
- binding signal (ELF5): 1.48 fold enrichment (6-mer frequency, TF over GST control)
- binding signal (ETV3): 1.56 fold enrichment (6-mer frequency, TF over GST control)
- binding signal (ETV6): 1.52 fold enrichment (6-mer frequency, TF over GST control)

Sequence: CCCGCC
- binding signal (ERF): 1.53 fold enrichment (6-mer frequency, TF over GST control)
- binding signal (ETV3L): 1.56 fold enrichment (6-mer frequency, TF over GST control)
- binding signal (ETS2): 1.38 fold enrichment (6-mer frequency, TF over GST control)
- binding signal (SPDEF): 1.39 fold enrichment (6-mer frequency, TF over GST control)
- binding signal (ETV7): 1.48 fold enrichment (6-mer frequency, TF over GST control)
- binding signal (ELF5): 1.45 fold enrichment (6-mer frequency, TF over GST control)
- binding signal (ETV3): 1.47 fold enrichment (6-mer frequency, TF over GST control)
- binding signal (ETV6): 1.63 fold enrichment (6-mer frequency, TF over GST control)
